Measured values taken from PubChem BioAssay AID1259399 (Fisher Drug Discovery Resource Center, 2018).
Out of some 160,000 compounds screened, about 240 (0.15%) were called active. What follows is part of a selection rich in actives, with near analogues and random picks from the rest. A number with no mark means an inactive call. Rule as the data show it: active = inhibition above about 40%; inactive = the rest.

target: Cyclic GMP-AMP synthase (Mus musculus) (UniProt Q8C6L5); assay: inhibition of Mus musculus cGAS, primary biochemical chemiluminescence screen (AID 1259399); conditions: recombinant cGAS, Kinase-Glo ATP depletion luminescence; at 12.5 µM; stronger effect = higher value;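 also: 0% = negative control wells and 100% = reference inhibitor with no enzyme activity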
Sequence (Q8C6L5 whole entry, looked up): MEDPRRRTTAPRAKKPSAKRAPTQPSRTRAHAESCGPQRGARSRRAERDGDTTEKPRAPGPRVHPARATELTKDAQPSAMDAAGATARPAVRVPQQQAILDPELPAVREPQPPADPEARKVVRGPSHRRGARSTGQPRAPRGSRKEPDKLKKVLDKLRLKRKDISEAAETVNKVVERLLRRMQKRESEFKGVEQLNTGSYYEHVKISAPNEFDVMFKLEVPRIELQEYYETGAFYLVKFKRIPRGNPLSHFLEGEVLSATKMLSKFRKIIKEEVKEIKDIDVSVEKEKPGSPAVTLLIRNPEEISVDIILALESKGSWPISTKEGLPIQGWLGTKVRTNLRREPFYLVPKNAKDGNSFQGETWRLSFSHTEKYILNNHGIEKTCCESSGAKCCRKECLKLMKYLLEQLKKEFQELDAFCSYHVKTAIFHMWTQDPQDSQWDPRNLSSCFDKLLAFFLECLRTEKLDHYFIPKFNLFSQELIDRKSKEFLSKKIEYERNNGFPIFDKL

Structure (SMILES)	inhibition
COCCCN(CC(=O)N1CCc2sccc2C1COc1ccc(Cl)c(C)c1)C(=O)c1cccc(OC)c1 (centres undefined)	-4.66%
O=C(N1CCC(n2cnc3ccccc32)CC1)C1(c2ccccc2)CC1	-5.7%
COc1ccc(N2C(=O)c3cccc4cccc(c34)C2=O)cc1OC	-7.45%
C=CCn1c(SCC(=O)c2cc(C)n(CCOC)c2C)nc2scc(-c3ccccc3)c2c1=O	1.74%
CCOc1c(Br)cc(Br)cc1CNCC(=O)N1CCCC1	-7%
CCCS(=O)(=O)N1CCN(c2ccc(C)nn2)CC1	-8.23%
CC(Oc1ccccc1C(N)=O)c1ccccc1Cl (centres undefined)	-1.52%
O=C(COc1ccc(Cl)cc1)Nc1c(-c2cccc(F)c2)nc2ccccn12	-8.5%
COc1ccc(CCNC(=O)CCc2cc3c(n2-c2ccc(OC)cc2)-c2ccccc2CC3)cc1	-9.29%
O=C(O)CN1C(=O)/C(=C\c2cccc(Cl)c2Cl)SC1=S	6.94%
Cn1c(=O)n(Cc2ccc(Cl)cc2)c(=O)c2c1nc1oc(C(C)(C)C)cn12	-8.53%
COc1ccc(-c2cc(NC(=O)c3cc(F)cc(C(F)(F)F)c3)n(-c3ccc(C)cc3)n2)cc1	-4.28%
Oc1c(Cl)cc(Cl)c2ccc(N/N=C\c3cccc(Oc4ccccc4)c3)nc12	-3.37%
COc1ccc(C)cc1S(=O)(=O)Nc1ccccc1C(=O)NCc1cccc(Cl)c1	-4.63%
COc1ccc(-n2c(SCC(=O)N3CCN(C(=O)C(c4ccccc4)c4ccccc4)C(C)C3)nnc2-c2cccc(OC)c2)cc1 (centres undefined)	-6.69%
Cc1ccccc1N1CCn2c1nc1c2c(=O)n(CCN2CCOCC2)c(=O)n1C	-8.88%
CCCS(=O)(=O)N1CCCC(C(=O)NC(C)CC)C1 (centres undefined)	-2.19%
Cc1cnc(C(=O)N2CC(c3ccncc3)C2)cn1	-13.8%
CCc1nc2c(OCC(N)=O)cccn2c1N(C)C(=O)c1ccc(OC)cc1	-2.96%
CC(=O)Nc1ccc(Nc2cc(N3CCCCC3)c3nonc3c2[N+](=O)[O-])cc1	-7.72%
COCC(=O)Nc1cccc(-n2nc(OCCc3ccc(OC)cc3)nc2-c2ccc(C(F)(F)F)cc2)c1	-3.56%

Structure (SMILES)	inhibition
CCOc1ccc(/C=C2/SC(=S)N(CC(=O)O)C2=O)cc1	-7.17%
S=C(NN=CC1CC=CCC1)NC1CCCCC1 (centres undefined)	-5.67%
O=C(c1ccccc1Br)N1CCc2nc(-c3ccccc3)nc(N3CCCCC3)c2C1	-6.08%
O=C(Nc1nnc(C23CC4CC(CC(C4)C2)C3)s1)C12CC3CC(CC(C3)C1)C2	-5.12%
CCn1cc(-c2cc(NCc3ccccn3)nc3[nH]ccc23)c(C)n1	-9.58%
CC(C)N(CC(=O)N(Cc1ccc(F)cc1)Cc1ccco1)C(=O)c1ccc(-c2ccccc2)cc1	-5.81%
CC(C)(C)c1ccc(C2SCC(=O)N2CCC(=O)O)cc1 (centres undefined)	-3.76%
CC(C)c1nnsc1C(=O)N1CCC2(CC1)C(=O)NCCN2C	-8.76%
c1ccc(Oc2cccc(-c3ccc4nnc(-c5ccc6nccnc6c5)n4c3)c2)cc1	-8.11%
COc1ccc(-c2nnc3ccc(OCCNS(=O)(=O)c4cccs4)nn23)cc1	-9.21%
CC(C)(C)n1nc2c(c1NC(=O)c1ccc3c(c1)OCO3)CSC2	-7.2%
CCCC(=O)Nc1ccc(NC(=O)c2cc(C(C)C)[nH]n2)cc1OC	-8.07%
CCn1nc(C(=O)N2CCN(c3ccccc3)CC2)c2c1CCN(C(=O)c1csc(SC)n1)C2	-7.21%
COc1cccc(C(=O)N(Cc2cccc(OS(=O)(=O)c3ccc(F)cc3)c2)Cc2ccco2)c1	-0.277%
O=c1cc(-c2ccc(F)cc2)ncn1Cc1cccc2ccccc12	5.38%
COc1ccc(C(NC(=O)C2CCN(CCCc3ccccc3)CC2)c2cccs2)cc1 (centres undefined)	-2.89%
COCCCN(CC(=O)N1CCc2sccc2C1c1ccc(C)cc1)C(=O)c1ccc(C)c([N+](=O)[O-])c1 (centres undefined)	-4.86%
Cc1ccc2nc(-c3ccc([N+](=O)[O-])cc3)nc(-c3ccccc3)c2c1	-7.39%
O=C(c1ccccc1)N1CCN2C[C@@H](c3ccccc3)[C@H](CO)[C@H]2C1	-4.18%
COc1cccc(C(CN2CCN(C(=O)c3oc4ccccc4c3C)CC2)OCc2cccc(Cl)c2)c1 (centres undefined)	-3.76%
CCCOc1nn(CCC)cc1C(=O)Nc1nccs1	-6.36%

Structure (SMILES)	inhibition
COc1cc(C=C2N=C(C(C)(C)C)OC2=O)ccc1OC(F)F	1.97%
CC[N+](C)(CC)CCC[n+]1c(-c2ccccc2)c2cc(N)ccc2c2ccc(N)cc21	78.9% (active)
O=C(Cc1ccccc1)N1CC(=O)N(Cc2ccco2)CC(O)C1 (centres undefined)	-3.15%
COc1ccc(C2NC(=O)N(C)C3=C2C(=O)N(Cc2ccc(F)cc2)C3)cc1 (centres undefined)	-4.51%
CCN1C(=O)N(C2Cc3ccccc3C2)C(=O)C12CCN(Cc1cccc3ncccc13)CC2	-16.7%
CCCCc1nc(N2CCN(C(=O)Cc3cccs3)CC2)c2c(C)nn(-c3ccc(F)cc3)c2n1	-4.18%
CCOC(=O)c1cc(-c2ccc(N3CCN(C(=O)COCc4ccccc4)CC3)cc2)n(-c2ccccc2Cl)n1	-7.07%
COc1ccc(CCOc2nc(-c3ccc(OC)cc3)n(-c3ccc(NC(=O)Nc4ccccc4C)cc3)n2)cc1	-6.37%
Cc1oc(-c2ccc(C(F)(F)F)cc2)nc1CN(C)CC1COc2ccccc2O1 (centres undefined)	-4.73%
COc1ccc(C(=O)N2CCCC3(CC2)CNC(=O)O3)cc1N1CCOCC1 (centres undefined)	-11.6%
O=C1c2ccccc2C(=O)N1CN(C(=O)C(F)(F)F)c1ccc(I)cc1	-2.77%
CC(C)(C)S(=O)(=O)c1ccc(N2CCN(c3ccc(Cl)cc3)CC2)nn1	-8.96%
COc1ccc(C(=O)N(Cc2ccc(F)cc2)Cc2cc(NC(=O)c3ccco3)ccc2N(C)C)cc1	-0.342%
COc1ccccc1NC(=O)c1ccc(-n2nc(-c3ccc(Cl)cc3)cc2N)cc1	-3.87%
Cc1cc(=O)[nH]c(SCc2cc(-c3ccco3)on2)c1C#N	9.2%
O=c1n(Cc2noc(-c3ccoc3)n2)nnn1-c1cccs1	-17.5%
C=CCN1C(=O)C2(CC(=O)N(CCc3cccc(OC)c3)C2=O)c2cc(OC)ccc21 (centres undefined)	-2.01%
O=C(Cc1ccc2c(c1)CCC2)Nc1nn2cnnc2s1	-17.7%
O=C(NC1CCN(c2ccccc2C(=O)NCc2ccc3c(c2)OCO3)CC1)c1ccccc1Cl	-4.1%
Cc1ccc(C)c(Cn2ccnc2CN(CC(C)C)C(=O)c2cccc(F)c2)c1	-11.5%
O=C(Nc1ccc2c(c1)OCO2)c1cc2nc(-c3ccc(F)cc3)cc(C(F)(F)F)n2n1	-6.41%

Structure (SMILES)	inhibition
COC(=O)c1ccccc1NC(=O)N1CCc2ccccc2C1c1ccc(F)cc1 (centres undefined)	-8.08%
CC(O)CNC(c1nc(-c2ccc(Br)cc2)no1)C(C)C (centres undefined)	-3.51%
NCCOCc1ccc(-c2ccc(F)c(CO)c2)cc1	-21.2%
CC(C)(C)c1cc(=O)n2[nH]cc(-c3ccccc3Cl)c2n1	-1.72%
Cc1c[nH]c(=O)n1-c1ccc(C(=O)Nc2cc(Cl)c(N)c(Cl)c2)cc1	-14.6%
OC(COCc1ccccc1)CN(Cc1ccc(F)cc1)CC1CC(c2ccc3c(c2)OCO3)=NO1 (centres undefined)	-4.2%
Cc1csc2nc(CSc3ncn[nH]3)cc(=O)n12	-4.64%
CCOC(=O)CN(C(=O)c1cc(C)oc1C)[C@H]1[C@H](OC)[C@@H]2O[C@H]1c1ccccc12	-0.832%
COc1cccc(CNC(=O)Cn2c3ccc(F)cc3c3ncn(Cc4ccccc4)c(=O)c32)c1	-6.62%
CCOc1ccccc1NC(=O)CC(=O)N1[C@H](C)CCC[C@@H]1C	-17.8%
CCc1ccc(-c2nn(-c3ccccc3)cc2C=NO)cc1	-6.62%
NC(=O)c1cncc(-n2ccnc2-c2ccccc2)c1	-8.08%
Cc1ccc(N(CCCCN2C(=O)c3ccccc3C2=O)C(=O)/C=C/c2ccccc2Cl)cc1	-4.6%
CCCCn1c(SCc2nnc(C)o2)nc2sc(C)c(C)c2c1=O	-8.28%
Cc1nc2n(n1)C(=O)C(C(c1cccs1)N1CCN(CCO)CC1)S2 (centres undefined)	-7.74%
N#CC1C(=N)SC(=N)C(C#N)C1c1ccco1 (centres undefined)	36.2%
O=C(CCN1C(=O)COc2ccccc21)N1CCC2(CCCO2)CC1	-9.44%
O=C1NC2(CCN(Cc3ccccc3[N+](=O)[O-])CC2)Nc2ccc(Br)cc21	-4.81%
C=CC[C@@H]1CC=C[C@@H](C)N1Cc1nc(-c2ccc(C)o2)oc1C	0.508%
O=C(COc1ccc(Cl)cc1)NCC1CCN(c2nc(Cc3ccc(F)cc3)ns2)CC1	-5.03%
COc1cccc(Cc2c(C)nc(C)nc2N2CCN(S(=O)(=O)c3ccc(NC(C)=O)cc3)CC2)c1	-9.89%
